Bioassay records: PubChem, National Center for Advancing Translational Sciences (NCATS)
Shiga toxin inh: blocks Shiga toxin action in Vero cells; Vero cells, Shiga toxin protein synthesis inhibition reporter; inhibition, % at 38.7 µM; hit rate 9.2% among 290,000; AID 2315; in the data active = inhibition mostly above about 28%, no sharp cut-off; inactive = mostly below about 43%; also: 0% is about no effect
LmPK inh: inhibitors of Leishmania mexicana pyruvate kinase. hit rate 0.37% among 290,000. Q27686. purified LmPK, Kinase-Glo ATP luminescence, 1 h. Potency, µM (titrated, usually from 57.5 µM), inactives show at the top dose activity change, negative = inhibition, actives largely listed as inhibitors. AID 1721; also: potency is read from the fitted curve at half-maximal effect; % is scaled to controls: 0 for no effect and ±100 for the full control effect
Target sequence (Q27686 whole entry, looked up): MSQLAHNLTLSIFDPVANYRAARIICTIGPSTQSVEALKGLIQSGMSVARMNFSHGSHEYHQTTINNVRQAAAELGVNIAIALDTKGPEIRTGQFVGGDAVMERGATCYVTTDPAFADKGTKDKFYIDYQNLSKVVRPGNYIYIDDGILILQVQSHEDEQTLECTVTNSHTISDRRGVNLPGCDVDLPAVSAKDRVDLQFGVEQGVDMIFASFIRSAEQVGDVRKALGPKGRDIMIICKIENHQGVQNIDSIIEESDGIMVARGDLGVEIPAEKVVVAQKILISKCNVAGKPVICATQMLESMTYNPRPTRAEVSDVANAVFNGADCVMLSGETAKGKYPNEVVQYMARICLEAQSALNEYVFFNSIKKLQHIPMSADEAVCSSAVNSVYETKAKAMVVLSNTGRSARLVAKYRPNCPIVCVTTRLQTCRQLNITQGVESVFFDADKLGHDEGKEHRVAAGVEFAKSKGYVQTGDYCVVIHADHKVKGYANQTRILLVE
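Pyruvate kinase activity monitored as ATP production (luciferase luminescence). Conditions: 0.1 nM enzyme, 0.5 mM PEP, 0.1 mM ADP, 1 h, RT; normalized against uninhibited and no-enzyme wells.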
CHX counter: counter-screen for Shiga toxin inhibitors: cycloheximide protein synthesis inhibition. cell reporter, cycloheximide protein synthesis inhibition counterscreen. max response, %. hit rate 12% among 300,000. AID 2314; in the data active = max response mostly above about 13%, no sharp cut-off; inactive = mostly below about 14%; also: read at 38.3 µM for the half of the compounds with a filed dose; 0% is about no effect
NS1 function inh: inhibitors of influenza NS1 protein function. hit rate 0.4% among 270,000. AID 2326. Potency, µM (top dose mostly 46.1 µM), without a hit: at the highest dose activity, positive = more growth; calls by dose curve; also: potency is read from the fitted curve at half-maximal effect; actives are rising curves; nearly all actives have a fitted effect of over 50% in size
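A cell-based growth assay was used: compounds that relieve NS1-induced slow growth of budding yeast raise OD600. Assay medium was yeast nitrogen base with ammonium sulphate and -URA supplement, pH 6.0, with 2% galactose.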
FBPA Giardia inh: blocks Giardia fructose-bisphosphate aldolase activity | A8B2U2 | purified Giardia FBPA | Potency, µM (top dose mostly 59.6 µM), for inactives: at the highest dose activity, negative = inhibition, usual class: inhibitors | hit rate 0.71% among 290,000 | AID 2451; also: potency is read from the fitted curve at half-maximal effect; % is scaled to controls: 0 for no effect and ±100 for the full control effect; nearly all actives have a fitted effect of over 55% in size
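40 nM FBPA preincubated 10 min at RT with compound (up to 57.5 uM final), then substrate plus GAPDH/TPI/NAD/arsenate coupling and diaphorase/resazurin added. Fluorescence read after 20 min at RT, 525/598 nm.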
Flu NS1 inh: influenza NS1 function inhibition validation; influenza NS1 function cell assay, 15-point titration; shares compounds with NS1 function inh; AID 492980; 1,400 tested, under 10 active; activity change, negative = inhibition, % at 32.9 µM; calls by dose curve; also: 0% is about no effect
Flu PR8 replic: reduces influenza A/PR/8/34 replication in MDCK cells. AID 504647. shares compounds with NS1 function inh. hit rate 30% among 95. MDCK infected influenza A/PR/8/34, virus titer TCID50; hits give low values. virus titer (log TCID50), log10 TCID50 at 5 µM; call rule not given here
Numbers without * were called inactive; ? = inconclusive; nt = not tested or not shown. Compounds with a hit are over-represented: about 14% of the library has one in this group of screens. Unless noted, calls follow the shape of the dose curve; as a rule, active = well fitted curve in the direction sought with a large enough effect; inconclusive = small, poorly fitted or top-dose-only effect, or another doubt; inactive = no such curve, though single readings can be large; an effect the other way counts as inactive or inconclusive.

SMILES	Shiga toxin inh	LmPK inh	CHX counter	NS1 function inh	FBPA Giardia inh	Flu NS1 inh	others
CCOC(=O)c1ccc(C(=O)OCC)c(NC(=S)Nc2ccc([N+](=O)[O-])cc2OC)c1	66.8*	0.8%	69.1*	5.01µM*	-13.9%	?
CCN(CC)CCOC(=O)c1ccc(NC(=O)CCCN2C(=O)/C(=C/c3cccs3)SC2=S)cc1	-7.1	-1.5%	9.4	9.6%	nt	nt
CC1(C)OC2CC3C4CCC5=CC(=O)C=C[C@@]5(C)[C@]4(F)C(O)C[C@@]3(C)[C@]2(C(=O)CO)O1 (some centres undefined)	nt	nt	nt	nt	4.4%	nt
O=C(CN1C(=O)/C(=C\C=C\c2ccccc2)SC1=S)Nc1ccc(F)cc1	-4.5	2.0%	3.5	17.8µM*	-1.0%	-5.2
CCOC(=O)C1=C(C)N(CCCCCC(=O)O)C(=O)NC1c1ccccc1Cl (centres undefined)	17.1	4.8%	-3.4	?	?	13.7
CNC(=S)N/N=C(\C)c1ccc(-n2ccnc2)cc1	-18.3	-7.5%	-2.2	2.4%	-24.8%	nt
CN(C(=O)c1ccccc1-c1ccccc1C(=O)O)c1ccccc1	-1.7	-2.6%	-4.5	-5.9%	9.6%	nt
COc1ccc(-c2cc(C(=O)NCc3cccs3)no2)cc1OC	nt	nt	nt	-19.9%	nt	nt
Cc1ccnc(NC(=O)CCC(=O)N(CC(=O)NC2CCCCC2)c2ccc3c(c2)OCO3)c1	34.4	-2.2%	8.0	22.4µM*	-0.6%	-8.9
Cc1ccc(C)c(S(=O)(=O)Nc2ccccc2C(=O)Nc2ccc(S(=O)(=O)Nc3ncccn3)cc2)c1	8.1	-7.4%	-1.9	11.2µM*	13.7%	24.7
COc1cc2c(cc1OC)C(NC(=O)c1ccc(C)cc1)CC2=O (centres undefined)	-6.2	1.5%	-3.6	1.5%	5.8%	nt
Cc1ccc(/C=N/NC(=O)Cc2cccn2C)s1	58.2*	5.2%	49.1*	2.82µM*	-5.8%	11.4
Cc1ccc(C)c(NC(=O)CSc2nnc(-c3n[nH]c4ccccc34)o2)c1	-2.4	0.8%	-1.3	-2.2%	-0.1%	nt
O=C(O)C1CCN(C(=O)c2ccc3c(c2)OCO3)CC1	5.7	-1.2%	0.9	-5.1%	nt	nt
CC(C)(C)c1nc(N2CCN(C(=O)c3ccco3)CC2)c2nnn(Cc3ccccc3Cl)c2n1	3.3	6.2%	-3.1	12.6µM*	-0.2%	?
Cc1ccc(NC(=O)CNCC2CCCCC2)cc1S(=O)(=O)N(C)C	13.0	-11.6%	-2.8	-0.5%	?	nt
Nc1ccc2nc(SCC(=O)Nc3ccc(N4CCOCC4)c(Cl)c3)sc2c1	21.7	-0.2%	20.8*	10µM*	-22.3%	-6.1
CC(=O)c1sc(N2CCOCC2)nc1-c1ccccc1	-6.3	0.1%	5.9	nt	-5.2%	nt
O=C1CN(C(=O)c2ccc(Br)o2)C(c2ccccc2)c2cc(Br)ccc2N1 (centres undefined)	17.6	-6.5%	8.1	11.2µM*	-6.1%	-10.4
COc1cccc(C(=O)N2CCN=C2SCc2cccnc2)c1OC	-17.0	-1.9%	-7.5	1.58µM*	3.9%	-14.9
COc1ccc(NC(=O)c2ccco2)cc1NC(=O)c1ccc(Br)o1	12.3	0.1%	0.7	-31.5%	8.0%	nt
COc1cc(/C=N/n2c(-c3ccc4c(c3)NC(=O)CO4)csc2=Nc2cccc(C)c2)ccc1O	38.3*	0.1%	32.6*	11.2µM*	5.0%	28.0	Flu PR8 replic=8.33
O=C(COc1ccc(Cl)cc1Cl)N/N=C/C1CC=CCC1 (centres undefined)	-17.3	-9.6%	11.4	4.7%	nt	nt
O=C(CSc1nc2ccccc2c(=O)n1-c1ccc(F)cc1)Nc1ccc(C(=O)O)cc1	-17.3	1.4%	-2.5	14.1µM*	9.7%	?
CCCn1c(-c2ccc(F)cc2)nc2c(NCCCN(CC)CC)nc(C)nc21	nt	nt	nt	nt	2.0%	nt
